Shown are actives, neighbours in structure and some others; about 19% of the full set was active somewhere.
TDP1 cell CPT = qHTS for Inhibitors of human tyrosyl-DNA phosphodiesterase 1 (TDP1): qHTS in cells in presence of CPT; chicken DT40 Tdp1-/-;hTDP1 cells + 20 nM CPT, ATP luminescence, 48 h; Potency, µM (doses to about 46.2 µM), for inactives: at the top dose activity change, negative = growth inhibition, hits mostly inhibitors; 12% of 420,000 active; note: potency is the fitted concentration of half-maximal effect; nearly all actives have a fitted effect of over 55% in size
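Cell growth measured by CellTiter-Glo luminescence after a minimum 48 h, 37 C compound exposure with 20 nM CPT in Tdp1-knockout DT40 cells stably expressing hTDP1, seeded 400/well; qHTS titration format.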
TDP1 cell noCPT = qHTS for Inhibitors of human tyrosyl-DNA phosphodiesterase 1 (TDP1): qHTS in cells in absence of CPT. DT40 Tdp1-/- hTDP1 cells, no CPT, ATP luminescence, 48 h. Potency, µM (titrated, usually from 46.2 µM), for inactives: at the highest dose activity change, negative = growth inhibition, most hits filed as inhibitors. 15% of 420,000 active. AID 686978, 2013; note: potency is the fitted concentration of half-maximal effect; nearly all actives have a fitted effect of over 55% in size
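Camptothecin absent (DMSO only). Human TDP1-complemented DT40 knockout cells, 400 cells/well, 37 °C for minimum 48 hr; ATP measured via CellTiter-Glo, 30 min dark incubation, luminescence.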
HT1080-NT tox = qHTS for induction of synthetic lethality in tumor cells producing 2HG: qHTS for the HT-1080-NT fibrosarcoma cell line | HT-1080-NT fibrosarcoma viability, CellTiter-Glo ATP luminescence, 48 h | Potency, µM (titrated, usually from 46.1 µM), for inactives: at the top dose activity, negative = less viability, most hits filed as cytotoxic | 1.6% of 360,000 active | AID 686970, 2013;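 note: NT is the 2HG producing partner of a matched IDH1 knockdown line; potency is the fitted concentration of half-maximal effect; 0% = DMSO-treated cells and -100% = media-only wells without cells; nearly all actives have a fitted effect of over 55% in size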
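HT-1080-NT; 750 cells/well; 5% FBS RPMI; 48 h compound, 37 degrees C; CellTiter-Glo luminescence; curve fitting and curve-class assignment.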
HT1080 IDH1KD tx = qHTS for induction of synthetic lethality in tumor cells producing 2HG: qHTS for the HT-1080-IDH1KD cell line; HT-1080 IDH1 knockdown viability, ATP luminescence, 48 h; Potency, µM (doses to about 46.1 µM), for inactives: at the top dose activity, negative = toxicity, most hits filed as cytotoxic; 2% of 360,000 active; AID 686971, 2013;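 note: potency is the fitted concentration of half-maximal effect; 0% = DMSO wells and -100% = cell-free medium wells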
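Viability of IDH1-knockdown HT-1080 fibrosarcoma cells was assessed by CellTiter-Glo after 48 h at 37 °C with titrated compound; concentration-effect curves were classified by fit quality and response size.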
IL1B secr inh = qHTS for Inhibitors of Inflammasome Signaling: IL-1-beta AlphaLISA Primary Screen. THP-1 LPS/ATP IL-1B secretion, AlphaLISA, 16 h; stronger effect = lower value. activity change, % at 57.5 µM. 4.7% of 360,000 active. AID 743279, 2014; in the data active = activity change below about -50%; inconclusive = mostly about -30% to -49%
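Secreted IL-1B measured by AlphaLISA bead assay after 16 h compound exposure of THP-1 cells; compounds (final up to 57.5 uM) added 1 h before LPS (250 ng/mL) and ATP (1.25 mM) stimulation; lower signal means less secretion.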
* = called active by the depositor; ? = inconclusive; · = no result given; [ ] = another dose, or the depositor's remark. Unless noted, calls come from the whole dose curve; as a rule, active = well fitted curve in the direction sought with a large enough effect; inconclusive = small, poorly fitted or top-dose-only effect, or another doubt; inactive = no such curve, though single readings can be large; an effect the other way counts as inactive or inconclusive. Unless noted, % is set by controls: 0 for no effect and ±100 for the full control effect.

SMILES	TDP1 cell CPT	TDP1 cell noCPT	HT1080-NT tox	HT1080 IDH1KD tx	IL1B secr inh
Cc1ccc(-c2nn3c(C)nnc3s2)cc1NC(=O)c1ccc(OC(C)C)cc1	13µM*	?	2%	-4%	8
CCOc1nc(N2CCCCC2)nc(-n2cc(-c3ccccc3)nn2)n1	16µM*	18µM*	21%	23%	·
COc1ccc(-n2nnnc2C(CCc2ccccc2)N2CCN(C/C=C/c3ccccc3)CC2)cc1 (stereo not given)	?	16µM*	?	?	·
O=c1c(-c2ccccc2)nc2cnc(N3CCOCC3)nc2n1Cc1ccc(F)cc1	-15%	-2%	·	·	·
Cc1cc(C)cc(NC(=O)c2cccn2-c2ncc(C(F)(F)F)cc2Cl)c1	?	?	-22%	-24%	-10
CCc1cccc2c(C(=O)CN3C(=O)N(C)C4(CCCCC4)C3=O)c[nH]c12	3.3µM*	8.2µM*	18µM*	16µM*	60
COc1ccc2c(c1)CCCN2C(N)=Nc1ccc(Cl)cc1	?	23µM*	-23%	?	-63*
CC1CCN(CC(=O)Nc2ccccc2-c2ccccc2)CC1	18µM*	?	10%	4%	2
CCC(c1nnnn1CCC(C)C)N1CCC(C(N)=O)CC1 (stereo not given)	4%	2%	4%	5%	47
COc1ccc(Cn2c(CO)cnc2SCc2ccc(F)cc2)cc1	?	18µM*	·	·	·
COc1ccccc1CNC(=O)CSc1nc(=O)[nH]c2c1CCCC2	-14%	-19%	·	·	·
c1ccc2c3c([nH]c2c1)C(C1CCCCC1)N(Cc1ncc[nH]1)CC3 (stereo not given)	?	?	-26%	-17%	-87*
CC1CN(c2nc3c(c(=O)n(Cc4ccc(Cl)cc4)c(=O)n3C)n2C)CC(C)O1 (stereo not given)	?	26µM*	-5%	-17%	0
C/C(Cl)=C\Cn1c(O)c(N=O)c2ccccc21	-15%	-21%	-21%	?	-98*
O=C(CSc1nnc(-c2ccc(F)cc2)c2ccccc12)Nc1cccc(Cl)c1	?	?	-2%	-12%	-95*
CCOC(=O)c1sc(NC(=S)NC(=O)c2ccccc2)c(C(=O)OCC)c1C	?	?	7%	6%	14
CCC(=O)OCC(=O)[C@@]1(OC(=O)CC)[C@H](C)C[C@H]2[C@H]3[C@H]([C@@H](O)C[C@@]21C)[C@@]1(C)C=CC(=O)C=C1C[C@H]3Cl	-28%[21.1 µM]	-29%[21.1 µM]	·	·	·
CCOC(=O)N1CCN(C(=O)C[C@@H]2C[C@@]3(C(=O)OCC)CCC=C3N(Cc3ccc4c(c3)OCO4)C2=O)CC1	-28%	?	?	?	6
CC(=O)c1c(C)[nH]c(C(=O)Nc2cc(C)cc(C)c2)c1C	-5%	?	?	8%	-16
Cc1ccc(N2CCN(C(=O)c3nn(C)c4c3CSc3ccccc3-4)CC2C)cc1 (stereo not given)	23µM*	?	·	·	·
COc1cccc(Nc2ncnc3ccc(Br)cc23)c1	?	21µM*	-1%	-13%	14
COC(=O)c1ccccc1-c1cc(C)cc2c1OC(CNC(=O)c1occc1C)C2 (stereo not given)	16µM*	12µM*	·	·	·
CCCN(CCC)CC(O)Cn1cc(/C=C/C(=O)c2ccc(Br)cc2)c2ccccc21 (stereo not given)	3.3µM*	4.6µM*	·	·	·
CCOC(=O)N1CCc2c(sc3c2c(=O)n(Cc2ccccc2)c(=O)n3Cc2c(F)cccc2Cl)C1	13µM*	18µM*	·	·	·
CCOc1ccc(CN(C)C(=O)CNC(=O)Cc2cccc3ccccc23)cc1	?	23µM*	2%	-1%	-4
SMILES	TDP1 cell CPT	TDP1 cell noCPT	HT1080-NT tox	HT1080 IDH1KD tx	IL1B secr inh
CCCSc1nc(=O)n2cccc(C)c2n1	-11%	-12%	18%	-16%	6
O=C1c2cccc3cccc(c23)C(=O)N1CC1CCN(S(=O)(=O)c2ccccc2)CC1	28%	2%	16%	-1%	31
COc1ccccc1/C=C/CN1CCN(Cc2ccc(F)cc2)C(CCO)C1 (stereo not given)	?	18µM*	-8%	-1%	?
CCN(CC)S(=O)(=O)c1ccc(C)c(NC(=O)/C=C/c2cccs2)c1	21µM*	13µM*	7%	1%	?
COc1cccc(CNC(=O)c2cnc(N3CCCC3)nc2C)c1	1%	-17%	·	·	·
Cc1ccc(-c2noc(CNC(=O)COc3ccccc3C)n2)cc1	-14%	5%	-20%	-16%	-9
CC(C)OC(=O)Nc1ccc2nc(-c3cscn3)[nH]c2c1	0.84µM*	1.2µM*	·	·	·
O/N=C\c1ccccc1Oc1ccc(F)cc1	3%	-24%	-22%	-18%	-1
CC(=O)Nc1ccc(S(=O)(=O)N2CCC(C(=O)NCCc3ccc(Cl)cc3)CC2)cc1	?	?	-21%	-6%	-11
CCOC(=O)c1c(NC(=S)Nc2ccccc2)sc2c1CCN(CC)C2	-9%	-26%	19%	20%	-14
CCc1ccc(CNc2ncnc3onc(-c4ccc(Cl)cc4)c23)cc1	-17%	16µM*	·	·	·
COc1ccc(-c2csc(N3CCN(c4cc5c(cc4Cl)nc(-c4ccncc4)n5CCOCCO)CC3)n2)cc1	12µM*	?	-2%	-1%	-2
CC(=O)Nc1ccc(CN2CCCC(C(=O)c3ccc(C(F)(F)F)cc3)C2)cc1 (stereo not given)	1%	?	-28%	-14%	-22
CSc1cccc(NC(=O)CNC(=O)C2CCCCC2)c1	-25%	10%	4%	-3%	-16
CCN=c1scc(C)n1/N=C/c1ccc(O)c(O)c1O	15µM*	7.3µM*	-6%	-8%	-17
COc1ccc(/C=C/C(=O)Nc2ccc3nc4c(c(Nc5ccc(OC)c(OC)c5)c3c2)CCCC4)cc1	3.7µM*	4.6µM*	·	·	·

Bioassay records from PubChem.
